# tim23-1 inh: growth inhibitors of tim23-1 mutant yeast, primary screen, luminescence, uHTS. S. cerevisiae tim23-1 growth, BacTiter-Glo luminescence, 24 h. AID 463212, 2010. inhibition, % at 20 µM. actives 1.3% (n = 330,000);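 active = growth inhibition of the mutant yeast at or above 50%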;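 note: temperature-sensitive mutant grown at 25 °C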
# NALP1 yeast inh: NALP1 inflammasome inhibitors in reconstituted yeast, colorimetric, S. cerevisiae, triplicate retest; S. cerevisiae NALP1/ASC/caspase-1 growth, X-gal OD620, 72 h; actives 0.61% (n = 280,000); AID 2071, 2009; inhibition, % at 10 µM; in the data active = inhibition mostly above about 24%, no sharp cut-off; inactive = mostly below about 32%
# NALP3 yeast inh: NALP3 inflammasome inhibitors in reconstituted yeast, primary screen, luminescence, uHTS | Yeast reconstituted NLRP3/ASC/caspase-1, beta-gal luminescence, 24 h | AID 2825, 2010 | actives 0.39% (n = 330,000) | inhibition, % at 10 µM;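 active = inhibition of 50% or more; inactive = inhibition below 50%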
# tim10-1 inh: growth inhibitors of tim10-1 mutant yeast, primary screen, luminescence, uHTS; AID 463190, 2010; actives 2.2% (n = 330,000); inhibition, % at 20 µM; S. cerevisiae tim10-1 ts strain growth, BacTiter-Glo, 24 h;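 active = inhibition of at least 40%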;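 note: mutant grown at 25 °C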
# TIM10 inh: growth inhibitors of isogenic TIM10 control yeast, primary screen, counter-screen for tim10-1 yeast inhibitor project, luminescence, uHTS; actives 1.4% (n = 330,000); AID 463195, 2010; S. cerevisiae TIM10 strain growth, BacTiter-Glo luminescence, 24 h; inhibition, % at 10 µM;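 active = inhibition of 40% or more at the single tested concentration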;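 note: wild-type TIM10 isogenic control strain grown at permissive 25 °C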
# tim10-1 conf: growth inhibitors of tim10-1 mutant yeast, confirmation, single concentration, luminescence, S. cerevisiae | shares compounds with tim10-1 inh | S. cerevisiae tim10-1 ts strain growth, BacTiter-Glo, 24 h | inhibition, % at 20 µM | actives 56% (n = 7,400);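 active = inhibition of yeast growth at or above a set limit in either of two repeat tests at 20 µM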;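 note: tim10-1 mutant grown at permissive 25 °C to find synthetic lethal compounds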
# A number is an active result; i = inactive; nt = no result shown. Compounds with a hit are over-represented: about 4% of the library has one in this group of screens.
SMILES,tim23-1 inh,NALP1 yeast inh,NALP3 yeast inh,tim10-1 inh,TIM10 inh,tim10-1 conf
O=S(=O)(c1cnc(Cl)c(Br)c1)N1CCN(c2ncccn2)CC1,i,i,i,i,i,nt
CCOC(=O)c1nncc(-c2ccccc2)n1,i,nt,i,i,i,nt
O=C(COc1ncnc2ccccc12)Nc1cc([N+](=O)[O-])ccc1F,i,i,i,i,i,nt
O=C(Cc1ccc(S(=O)(=O)N2CCCCC2)s1)Nc1ccc(F)c(F)c1,i,i,i,47,i,i
Cc1ccccc1C(=O)Nc1cccc(C(=O)N/N=C/c2cc(Cl)cc([N+](=O)[O-])c2O)c1,i,i,i,41,i,i
Cc1ccc(S(=O)(=O)N2CCCC2)cc1C(=O)NCCN1CCOCC1,i,i,i,i,i,nt
Cc1cc(C)n(C(=O)/C(C#N)=N\Nc2ccccc2[N+](=O)[O-])n1,i,i,i,i,i,nt
O=C(NNC(=S)NC(=O)C12CC3CC(CC(C3)C1)C2)c1ccncc1,i,i,i,60.2,i,i
O=C(COc1cccc(C(F)(F)F)c1)NNC(=O)c1ccc(=O)[nH]c1,i,nt,i,i,i,nt
CCOC(=O)NC1(NC(C)C)Oc2ccccc2O1,i,i,i,i,i,nt
CC(C)C1O/C(=N/C(=O)Nc2ccc(Cl)c(Cl)c2)NC1=O (centres undefined),i,i,i,57,i,47
CCOc1cc(/C=C2/C(=O)N(c3ccccc3)N=C2C)ccc1OC(=O)c1ccco1,i,i,i,40,i,i
Cc1cc(C(=O)CSc2n[nH]c(N)n2)c(C)n1-c1ccc2c(c1)OCO2,i,i,i,i,i,nt
Cc1cc(NC(=O)C(C)SCC(=O)N(C)Cc2ccccc2F)no1 (centres undefined),i,nt,i,i,i,nt
Cc1cccc(C(=O)O/N=C(/c2ccccc2)c2ccncc2)c1,i,i,i,41,i,42
COc1ccc(C2=NOC(C(=O)N3CCCc4ccccc43)C2)cc1 (centres undefined),i,i,i,i,i,nt
Clc1ccc(-c2cc(-c3ccccc3)on2)cc1,i,nt,i,i,i,nt
Cc1cc(Nc2cccc(Cl)c2)nc(NCc2ccccc2)n1,i,i,i,44.8,i,i
OC(COCC(F)(F)C(F)(F)C(F)(F)C(F)F)Cn1c2ccc(Cl)cc2c2cc(Cl)ccc21 (centres undefined),i,i,i,41,i,36
CN(C(=S)NC(=O)C1CC1)c1ccc(O)cc1,i,nt,i,i,i,nt
CCOC(=O)/C(C#N)=C1\SS/C(=C(/C#N)C(=O)OCC)S1,i,80,i,41,i,36
COc1ccc(OC)c(NC(=O)CN2C(=O)C(C)N(c3ccc(C)cc3)C2=O)c1 (centres undefined),i,nt,i,i,i,nt
COc1ccc(O)c(CN2CCCC(N3CCc4ccccc4C3)C2)c1 (centres undefined),i,i,i,i,i,nt
O=C(c1ccc(COc2ccc(Cl)cc2Cl)o1)N1CCCC1,i,i,i,i,i,nt
CCn1cc(CNC(=O)c2cccc([N+](=O)[O-])c2)c(C)n1,i,i,i,i,i,nt
SMILES,tim23-1 inh,NALP1 yeast inh,NALP3 yeast inh,tim10-1 inh,TIM10 inh,tim10-1 conf
CCOC(=O)/C=C/C(=O)Nc1ccc(S(=O)(=O)N2CCCCCC2)cc1,i,i,i,44.4,i,34.0
C=C(C)COc1ccc(-c2[nH]ncc2-c2ccc(OC)c(OC)c2)c(O)c1,i,i,i,46,i,34
CCOC(=O)CC(=O)CSc1nc2c(c(-c3cccs3)c1C#N)CCC2,i,nt,i,42.2,i,33.0
COc1cc(C2=NOC(C(=O)N3CCCc4ccccc43)C2)cc(OC)c1OC (centres undefined),i,i,i,40.1,i,i
CCN(CC)c1ccc(C2Nc3cccc4cccc(c34)N2)c(O)c1,i,i,i,42.7,i,i
Cc1ccccc1CN(CC(=O)Nc1cccc([N+](=O)[O-])c1)S(=O)(=O)c1ccc(Cl)cc1,i,i,i,45,i,i
CCOC(=O)c1cnc(-c2ccccc2O)nc1Cl,i,i,i,i,i,nt
CCCn1c(C(C)C)n[nH]c1=S,i,nt,i,i,i,nt
CCN1CCN(CC(=O)n2c3c(c4ccccc42)CC(C)CC3)CC1 (centres undefined),i,i,i,i,i,nt
COc1ccccc1-c1noc(CCC(=O)NC2CCCC2)n1,i,i,i,i,i,nt
Cc1cccc(C)c1NC(=O)N1CCC(C(=O)c2ccc(F)cc2)CC1,i,i,i,i,i,nt
CC(=O)c1sc(N/N=C2\CC3CCC2(C)C3(C)C)nc1C (centres undefined),i,i,i,43,i,i
O=C(N/N=C/c1ccc[nH]1)c1cc(-c2ccc(Cl)cc2)nc2ccccc12,i,i,i,55.6,i,51.1
COc1cc(CN2CCNC(=O)C2CC(=O)NC2CCC2)cc(OC)c1 (centres undefined),i,i,i,i,i,nt
O=[N+]([O-])c1ccc(Sc2nccn2Cc2ccccc2)c([N+](=O)[O-])c1,i,i,i,50.9,i,i
O=C(NCC(c1ccco1)N1CCCCC1)c1cccc(S(=O)(=O)Nc2ccc(F)cc2)c1 (centres undefined),i,nt,i,i,i,nt
Cc1c(C(=N)C(C#N)C#N)c(=N)oc2c1ccc1ccccc12,i,i,i,41,i,i
O=C(c1ccc2c(c1)N(Cc1ccccc1)CCS2)N1CCCCC1,i,i,i,43,i,i
CC1CC(C)(C)N(C(=O)CN2CCN(C)CC2)c2ccccc21 (centres undefined),i,i,i,i,i,nt
O=C(Nc1nc(-c2ccccn2)cs1)c1ccc(Cl)s1,i,98,i,51,i,i
O=C(/C=C/c1ccccc1)N(c1ccccn1)C1CCCCC1,i,i,i,43.2,i,i
CC(C)NC(=O)/C(C#N)=C/c1ccc2c(c1)OCCO2,i,i,i,43,i,34
Cc1ccc(CN2CCSc3ccc(C(=O)NCC4CCCO4)cc32)cc1 (centres undefined),i,i,i,41,i,i
Oc1c(Cl)cc(Cl)c2c1NCCC2,i,53.0,i,49.7,i,i
Cc1cc(Cl)c2oc(C(=O)N(C)C3CCOC3)c(C)c2c1 (centres undefined),i,i,i,41,i,i
COc1ccc(OCC(=O)N2N=C(C(F)F)CC2(O)C(F)F)cc1 (centres undefined),i,i,i,52.8,i,42.5
Cc1ccc(NC(=O)CSc2nc(=O)n(Cc3ccncc3)c3c2CCC3)c(C)c1,i,nt,i,i,i,nt
Cc1nn(-c2nnc(NC3CCCCC3)nn2)c(C)c1Br,i,i,i,45,i,34
CC(C)(C)NC(=S)N/N=C/c1c(Cl)cccc1Cl,i,i,i,40,i,i
